Screening data (PubChem BioAssay)
Shown are actives, neighbours in structure and some others; about 15% of the full set was active somewhere.
Gal4-VP16 FLuc = Gal4-VP16 reporter inhibition counter-screen | 310,000 tested, 3.5% active | Potency, µM (series often up to 53.6 µM), without a hit: top-dose activity, negative = inhibition, hits mostly inhibitors | AID 2546 | Drosophila S2 Gal4-VP16 UAS-luciferase, luminescence, 20 h;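 note: Gal4-VP16 expression switched on by copper sulfate through the metallothionein promoter; nearly all actives have a fitted effect of over 50% in size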
TDP1 cell CPT = DT40-hTDP1 cell growth loss with CPT; AID 686979; chicken DT40 Tdp1-/-;hTDP1 cells + 20 nM CPT, ATP luminescence, 48 h; Potency, µM (highest dose often 46.2 µM), inactives show top-dose activity change, negative = growth inhibition, actives largely listed as inhibitors; 420,000 tested, 12% active; note: nearly all actives have a fitted effect of over 55% in size
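Chicken DT40 Tdp1-/- cells complemented with human TDP1, 400 cells/well, exposed to compounds plus 20 nM camptothecin for at least 48 h at 37 C; viability read as ATP content by CellTiter-Glo luminescence.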
12-LOX inh = inhibitors of human 12S-lipoxygenase ALOX12; purified 12hLO, xylenol orange hydroperoxide absorbance; 580,000 tested, 1.1% active; Potency, µM (titrated, usually from 108 µM), for inactives: at the top dose activity change, negative = inhibition, actives largely listed as inhibitors
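Purified human 12hLO at 150 nM in 25 mM Hepes, 0.01% Triton X-100, pH 7.0, preincubated 15 min at room temperature with compound. Reaction started with 40 uM arachidonic acid, 30 min at room temperature. Hydroperoxide measured by Fe-xylenol orange, 573/405 nm absorbance ratio.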
DT40 TDP1 no CPT = qHTS for Inhibitors of human tyrosyl-DNA phosphodiesterase 1 (TDP1): qHTS in cells in absence of CPT; DT40 Tdp1-/- hTDP1 cells, no CPT, ATP luminescence, 48 h; Potency, µM (doses to about 46.2 µM), for the others: at the highest dose activity change, negative = growth inhibition, hits mostly inhibitors; 420,000 tested, 15% active; note: nearly all actives have a fitted effect of over 55% in size
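No-CPT arm: Tdp1-/-;hTDP1 DT40 cells (400/well) plus compounds, incubated ≥48 hr at 37 °C. Readout CellTiter-Glo luminescence.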
ELG1 DNA repair = inhibitors of ELG1-dependent DNA repair in HEK293T cells | Potency, µM (top dose mostly 46.1 µM), inactives show at the highest dose activity change, negative = inhibition, most hits filed as inhibitors | 330,000 tested, 2.3% active | HEK293T ELG1-luciferase reporter, luminescence, 16 h; DNA damage induced by 5-fluorouridine; note: nearly all actives have a fitted effect of over 55% in size
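HEK293T cells expressing luciferase-tagged ELG1 (2,000/well) received 5-Fluorouridine plus compound or DMSO for 16 hr at 37 °C. Luciferase was read by ONE-Glo luminescence after 30 min at room temperature.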
RORgamma inh = ROR gamma (mouse) transcription inhibition. Drosophila S2 Gal4-RORgamma UAS-luciferase reporter, 20 h. 310,000 tested, 5.4% active. P51450. Potency, µM (doses to about 53.6 µM), for the others: at the top dose activity change, negative = inhibition, most hits filed as inhibitors. AID 2551; note: nearly all actives have a fitted effect of over 60% in size
Target sequence (P51450 whole entry, looked up, the tested form may be a part): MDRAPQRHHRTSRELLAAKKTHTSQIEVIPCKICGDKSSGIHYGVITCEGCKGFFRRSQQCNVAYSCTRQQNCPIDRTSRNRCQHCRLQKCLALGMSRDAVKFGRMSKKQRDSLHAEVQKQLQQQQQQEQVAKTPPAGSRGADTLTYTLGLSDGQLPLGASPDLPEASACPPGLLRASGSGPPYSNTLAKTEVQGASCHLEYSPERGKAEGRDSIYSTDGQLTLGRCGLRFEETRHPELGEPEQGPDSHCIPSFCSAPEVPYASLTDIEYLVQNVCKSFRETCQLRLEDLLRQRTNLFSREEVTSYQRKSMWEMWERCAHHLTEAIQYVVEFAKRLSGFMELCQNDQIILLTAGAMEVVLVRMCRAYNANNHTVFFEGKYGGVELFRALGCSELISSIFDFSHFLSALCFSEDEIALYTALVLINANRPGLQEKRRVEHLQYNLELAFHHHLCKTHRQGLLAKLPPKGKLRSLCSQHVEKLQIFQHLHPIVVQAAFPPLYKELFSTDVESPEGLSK
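Drosophila S2 cells stably expressing Gal4-DBD/mouse RORγ fusion under metallothionein promoter plus UAS-luciferase; compound 1 h, then 700 uM CuSO4 induction for 20 h at ambient temperature; inhibition read as reduced luminescence.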
* hit, by the source's call; ? = inconclusive; . = no result shown; ! = not active in a repeat; [ ] = dose if it differs, or a comment. Calls come from the whole dose curve; as a rule, active = well fitted curve in the direction sought with a large enough effect; inconclusive = small, poorly fitted or top-dose-only effect, or another doubt; inactive = no such curve, though single readings can be large; an effect the other way counts as inactive or inconclusive. % is set by controls: 0 for no effect and ±100 for the full control effect; potency is the fitted concentration of half-maximal effect.

SMILES	Gal4-VP16 FLuc	TDP1 cell CPT	12-LOX inh	DT40 TDP1 no CPT	ELG1 DNA repair	RORgamma inh
CNc1cccccc1=S	-3%	3.3µM*	?	4.6µM*	9%	1%
CSc1ccccc1NC(=O)c1ccc(C)s1	.	.	43%	.	.	.
Cc1nn(C)c2c1c(C(F)(F)F)cc(=O)n2C(C)C(=O)NCCc1ccccc1 (centres undefined)	.	0.18µM*	-6%	-83%	.	.
CSc1nc2ccccc2c(=O)n1CC(=O)c1ccc(C)cc1	.	.	-20%	.	.	.
O=C(Nc1ccc(F)c(F)c1)c1ccc(F)c(S(=O)(=O)N2CCOCC2)c1	?	.	.	.	?	39%
CC(=O)Nc1ccc(C(=O)COc2ccc(C(C)=O)cc2)cc1	.	.	-26%	.	.	.
C/C(=N\N=C(N)N)c1ccc(C)c(C)c1	-8%	18µM*	6%	?	-24%	-7%
O=C(NC(c1ccc(Cl)cc1)c1cnccn1)C1CCN(Cc2cccc(C(F)(F)F)c2)CC1 (centres undefined)	.	12µM*	?	8.2µM*	.	.
COc1cc(C2CC(=O)c3c([nH]c(C(=O)OC4CCCC4)c3C)C2)cc(OC)c1OC (centres undefined)	.	1.6µM*	-17%	1.8µM*	.	.
O=C(CCC1N=C2c3ccccc3N=C(SCc3ccc(Cl)cc3)N2C1=O)NC1CCCCC1 (centres undefined)	.	-86%	0%	13µM*	.	.
CCc1ccc(C2c3[nH]c4ccccc4c3CCN2C(=O)CN2CCN(CC)CC2)cc1 (centres undefined)	-24%	?	?	26µM*	-4%	-36%
FC(F)(F)c1cccc(OCCN2CCN(Cc3ccccc3)CC2)c1	-2%	21µM*	?	?	-13%	-16%
Cc1cccn2c(=O)c(/C=C(\C#N)c3nc4ccccc4n3C)c(Oc3ccc(Cl)cc3)nc12	.	?	-23%	8.2µM*	.	.
CCC1c2ccsc2CCN1C(=O)CCc1ccc(S(=O)(=O)N2CCCCC2)cc1 (centres undefined)	.	.	25%	.	.	.
COC[C@@H]1CN(C(=O)c2ccccc2OC)C[C@H]1c1ccccn1	.	.	29%	.	.	.
CCN(CC)CC(=O)Nc1sc(C)c(C)c1C(=O)c1ccc(C)cc1	-7%	?	-1%	?	-14%	11µM*
CCOc1ccc(C(=O)N2N=C(C)CC2(O)C(F)(F)F)cc1 (centres undefined)	.	.	53%	.	.	.
COc1ccc(NC(=O)CN(C)C(=O)c2cc(-c3ccccc3)nc3ccccc23)cc1	.	?	?	15µM*	?	.
CCN(CC)S(=O)(=O)c1ccc2nc(NC(=O)c3cccnc3)sc2c1	.	21µM*	2%	?	.	.
CCCN(Cc1ccccc1)C(=O)NCCC(=O)OCC	.	.	-1%	.	.	.
COCc1nc(C2CCCN(C(=O)c3cccc(C)c3)C2)no1 (centres undefined)	.	.	30%	.	.	.
O=C(c1cc2cc(F)ccc2[nH]1)N1CCCC(Nc2ccc(F)cc2)C1 (centres undefined)	-5%	15µM*	-9%	?	1%	?
O=C1N/C(=N/O)S/C1=C/c1cccc([N+](=O)[O-])c1	-10%	10%	-3%	-5%	?	16%
Cc1ncoc1C(=O)N1CCC(F)(c2nc(-c3ccncc3)no2)CC1	.	.	51%	.	.	.
Cc1ccc(CS(=O)(=O)c2ncc(Cl)c(C(=O)Nc3nnc(C(C)C)s3)n2)cc1	7.1µM*	5.8µM*!	-6%	12µM*	?	?
SMILES	Gal4-VP16 FLuc	TDP1 cell CPT	12-LOX inh	DT40 TDP1 no CPT	ELG1 DNA repair	RORgamma inh
CCCNS(=O)(=O)c1ccc(N2CCCC2=O)c([N+](=O)[O-])c1	-8%	-1%	11%	-4%	-4%	18%
COC(=O)/C=C1\S/C(=N/NC(=O)c2ccccc2)NC1=O	11µM*	-9%	70%	-4%	6%	11µM*
COc1cc(/C=N/n2cc(-c3ccccc3)[nH]c2=S)cc(OC)c1O	-13%	?	13µM*	?	-3%	?
O=C1CC(N2CCN(Cc3ccc(Cl)cc3)CC2)C(=O)N1CCc1ccccc1 (centres undefined)	-12%	15µM*	0%	18µM*	-13%	?
O=C(CNC(=O)C(c1ccccc1)c1ccccc1)N/N=C\c1cccc(O)c1	?	?	-1%	-24%	17%	2%
COc1ccc(C(=O)N2CCc3cc(OC)c(OC)cc3C2c2cccc([N+](=O)[O-])c2)cc1OC (centres undefined)	1%	?	0%	18µM*	-23%	18%
CN1CCc2c([nH]c3ccccc23)C12CCN(C(=O)c1ccccn1)CC2	.	.	22%	.	.	.
COc1ccc(C)cc1Cn1c(S(C)(=O)=O)nc2ccccc21	-6%	16µM*	?	21µM*	-3%	-21%
COC(=O)c1sccc1S(=O)(=O)N(CC(=O)Nc1ccccc1C)c1ccc(Cl)cc1	.	?	-11%	?	.	.
Cc1cc(C)cc(C(=O)N2CCN(C(=O)c3cccc4cccnc34)CC2)c1	.	.	27%	.	.	.
CC1=C(/C=C/C(C)=C/C=C/C(C)=C/CO)C(C)(C)CCC1	?	?	3%	21µM*!	.	19%
